Screens (PubChem BioAssay)
A selection: hits, their analogues and other compounds. The true share with any hit is near 2.2%.
Cardiac RTF inh: cardiac RTF calcium desensitization; P19429+P45379; IANBD-labeled cardiac RTF, Ca2+ fluorescence; inhibition, % at 7.15 µM; actives 0.12% (n = 340,000);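 active means inhibition above the mean inhibition of all tested compounds plus 3 SD, cut at about 17% in these data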;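 further: assay run at fixed EC70 calcium of 1.6 mM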
CRFBP-R2 block: blocks CRF-induced signaling of the CRF-BP/CRF-R2 complex; HEK293 CRF-R2/CRF-BP, CRF-induced calcium fluorescence; inhibition, % at 11.8 µM; actives 0.59% (n = 350,000); AID 588475;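 active means inhibition of the ligand-induced calcium signal above about 50% at the single tested concentration, limit read from the data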
RTF Ca sens act: increases calcium sensitivity of human cardiac regulated thin filaments | IANBD-labeled TnC RTF fluorescence at EC20 calcium; 0% EC20 calcium, 100% full calcium | activation, % at 7.2 µM | actives 0.24% (n = 340,000) | AID 493008;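 active means activation above the mean over all tested compounds plus 3 SD, cut at about 30% in these data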;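 further: rise in fluorescence read as greater calcium sensitivity of cardiac thin filaments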
Myeloid diff 2: compounds promoting myeloid differentiation; ER-HoxA9 myeloid progenitors, lysozyme-GFP differentiation, flow cytometry; calls only at 10 µM; actives 1% (n = 360,000);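 active means normalized GFP-positive differentiation at or above the plate's own cutoff, the solvent-only control mean plus 3 SD; inconclusive means no clear call, values can overlap the other calls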;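 further: cells exposed to compound for four days before flow analysis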
CRFR2-BP ag: agonists of human CRF-binding protein/CRF-R2 receptor complex. activation, % at 13.2 µM. HEK293 CRF-R2/CRF-BP, calcium dye fluorescence (FLIPR); percent of saturating CRF peptide response. actives 0.46% (n = 350,000);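 active means activation of at least 50%, plus an integration ratio under a set limit after plate pattern correction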
Myeloid diff CP1: promotes myeloid progenitor differentiation | calls only | shares compounds with Myeloid diff 2 | actives 2% (n = 2,300) | ER-HoxA9 myeloid progenitors, GFP/Mac1 double-positive flow;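 active means share of green or green-and-red cells above 9 and 9% in run 1 or 4 and 3% in run 2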
GFP autofluor: compound fluorescence in myeloid differentiation counter-screen. shares compounds with Myeloid diff 2. ER-HoxA9 myeloid progenitors, no estrogen, GFP autofluorescence flow cytometry; vehicle wells 0%, positive control 100%. fluorescence response, % (test concentration not listed). actives 7.4% (n = 2,300). AID 651707;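 active means over 5% cells positive for green fluorescent reporter, or over 2% positive for both it and APC stain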
Hits are given with their value; i = inactive; ? = inconclusive; nt = no result given; + = active, no number.

SMILES	Cardiac RTF inh	CRFBP-R2 block	RTF Ca sens act	Myeloid diff 2	CRFR2-BP ag	Myeloid diff CP1	GFP autofluor
Cc1nc2ccccn2c1C(=O)/C=C/c1ccc(F)cc1	i	i	i	i	i	i	i
O=C(OCC(=O)N1CCCC1)c1ccccc1C(=O)c1ccccc1	i	i	i	i	i	nt	nt
CC(C)CNC(=O)NC(=O)COc1ncnc2sccc12	i	i	i	+	i	i	i
CCCc1c(C)[nH]c2ccc(NC(C)=O)cc2c1=O	i	i	i	i	i	nt	nt
Cc1ccccc1C(=O)NC1CCN(Cc2ccccc2)CC1	i	i	i	i	i	nt	nt
CCN(CC#CCC(O)(c1ccccc1)c1ccccc1)C(C)C	i	i	i	i	i	nt	nt
COc1ccc(OCCSc2nnc(Cc3cccc4ccccc34)n2N)cc1	i	i	i	i	i	nt	nt
COC(=O)[C@@]1(Cc2ccc(F)cc2)[C@H]2c3cc(C(=O)N(C)C)n(CCN4CCOCC4)c3C[C@H]2CN1C(=O)c1ccccc1	nt	nt	nt	i	nt	nt	nt
COC(=O)CNC(=O)COc1ccccc1	i	i	i	+	i	i	i
COCCCNC(=S)NC1CC2CCCC(C1)N2Cc1ccco1 (stereo not drawn)	i	i	i	i	i	i	i
CCOc1ccc(NC(=O)CCNS(=O)(=O)c2ccc3c(c2)c(=O)n(C)c(=O)n3C)cc1	i	i	i	i	i	nt	nt
CSC1=NSC2=NC(=O)/C(=C/c3coc4ccc(O)cc4c3=O)C(=N)N12	i	i	177	+	79	i	i
O=C1C(=O)N(CCCn2ccnc2)C(c2ccc([N+](=O)[O-])cc2)/C1=C(\O)c1ccc2c(c1)OCCO2 (stereo not drawn)	i	i	i	i	i	nt	nt
CC(=O)Oc1ccc(/C=C(\NC(=O)c2ccco2)C(=O)NCc2ccco2)cc1	i	i	i	i	i	nt	nt
O=C(OCc1ccccc1)N1CCC2CC1c1cc(Cl)ccc12 (stereo not drawn)	i	i	i	?	i	i	i
O=c1[nH]c(Nc2ccccc2)cc2ccccc12	i	i	i	i	63	nt	nt
Cc1ccc(S(=O)(=O)N2CCCCC2CCNC(=O)C(=O)Nc2ccccc2F)cc1 (stereo not drawn)	i	i	i	+	i	i	i
COc1ccccc1OCCNC(=O)c1ccc(S(=O)(=O)N(C)C)cc1	i	i	i	i	i	nt	nt
N#C/C(=C/C1=C(N2CCOCC2)C(=C/c2cccc([N+](=O)[O-])c2)/CC1)C(=O)Nc1ccccc1F	i	i	i	+	i	i	45.7
Cc1cc(C(=O)NC2CCCc3c2cnn3-c2cccc(C)c2C)n(C)n1 (stereo not drawn)	i	i	i	+	i	i	i
CCCNC(=O)C1(C)CCCN(CCC(=O)c2ccccc2)C1 (stereo not drawn)	nt	nt	nt	i	nt	nt	nt
COc1cccc(CN2CCC2(C)C(=O)NCCc2ccccn2)c1OC (stereo not drawn)	nt	nt	nt	i	nt	nt	nt
CCN(CC)c1ccc(/C=C2\CCC(/C=C(\C#N)C(=O)Nc3ccccc3F)=C2N2CCOCC2)cc1	i	i	i	i	i	i	5.5
O=c1c2ccccc2nc(-c2ccccc2Cl)n1O	i	i	i	i	i	nt	nt
CC(=O)Nc1ccc(NC(=O)CSc2nccn2Cc2ccccc2)cc1	i	i	i	+	i	i	i
SMILES	Cardiac RTF inh	CRFBP-R2 block	RTF Ca sens act	Myeloid diff 2	CRFR2-BP ag	Myeloid diff CP1	GFP autofluor
CCN(CC)c1ccc(/C=C2\CCC(/C=N/NC(=O)c3ccc(=O)n(C)c3)=C2N2CCOCC2)cc1	i	i	i	+	96.1	i	98.5
COc1ccc(-c2cc(=O)oc3c(C)c(OC(C)C(=O)NCc4ccccn4)ccc23)cc1 (stereo not drawn)	i	i	i	i	i	nt	nt
O=[N+]([O-])c1cc(N=Nc2ccc3ccccc3c2)ccc1O	i	i	i	i	i	nt	nt
Cc1cccc(N2CCN(C(=O)C3CCN(S(=O)(=O)N4CCOCC4)CC3)CC2C)c1 (stereo not drawn)	i	i	i	+	i	i	i
CN(C)S(=O)(=O)c1ccc(NC(=O)C2CCCN(C(=O)c3ccc(Cl)cc3)C2)cc1 (stereo not drawn)	i	i	i	i	i	nt	nt
CCCN1CCC(=O)N(CCO)CC1	i	i	i	i	i	nt	nt
O=C(NCCc1ccco1)C(=O)NCC1CCCN1S(=O)(=O)c1ccccc1 (stereo not drawn)	i	i	i	+	i	i	i
Cc1cc(C(=O)CCC(=O)NCC2COc3ccccc3O2)c(C)s1 (stereo not drawn)	i	i	i	i	i	nt	nt
Cc1c(/C=N/NC(=O)c2ccc(Br)o2)cnn1C	nt	i	nt	i	i	nt	nt
COc1ccccc1NC(=O)CSc1nncn1-c1ccccc1	i	i	i	i	i	nt	nt
COCCOC(=O)c1[nH]c2c(c1C)C(=O)CC(c1cc(OC)c(OC)c(OC)c1)C2 (stereo not drawn)	i	i	i	i	i	nt	nt
COC(=O)c1cccc(C23CC4(C2)[C@H](CN(Cc2cccnc2)[C@@H]4c2ccccc2)C3c2ccc(C(F)(F)F)cc2)c1 (stereo partly drawn)	nt	i	nt	nt	i	nt	nt
CCOC(=O)c1ccc(NC(=O)CN2CCc3ccccc3C2)cc1	i	i	i	i	i	i	i
Cc1ccc2oc(=O)c3cnn(CC(=O)N4CCCc5ccccc54)c3c2c1	i	i	i	i	i	i	i
Cc1ccc(CNc2nc(NCC3CC3)nc3ccsc23)c(C)c1	nt	nt	nt	+	nt	i	i
COc1ccccc1-c1cccc(-c2nc(C(=O)Nc3nccs3)cc3c2[C@H](CCO)N(C(C)=O)C3)c1	nt	nt	nt	i	nt	nt	nt
COc1cccc(-c2cc3nc(NCCN4CCCC4)n(C)c(=O)c3s2)c1	nt	nt	nt	i	nt	i	i
Cc1cccc(NC(=O)C(=O)NCCc2c[nH]c3ccccc23)c1C	i	i	i	i	i	i	i
C[C@H](CO)N1C[C@H](C)[C@@H](CN(C)C(=O)Nc2ccc(C(F)(F)F)cc2)Oc2ccc(NC(=O)Nc3ccc(C(F)(F)F)cc3)cc2C1=O	i	i	i	i	i	nt	nt
COc1ccc(Oc2ccc(N/C=C3/CCCC3=O)cc2)cc1	i	i	i	i	i	nt	nt
CCC(=O)Nc1ccc(/C(C)=N\NS(=O)(=O)c2ccc(C)cc2)cc1	i	i	i	+	i	i	i
C[C@H]1CN([C@@H](C)CO)C(=O)c2cc(Br)cnc2O[C@@H]1CN(C)C(=O)NC1CCCCC1	nt	i	nt	i	i	nt	nt
